# Laboratory results: PubChem BioAssay (NCI)
# The panel holds about 83,000 compounds, 20% with a hit somewhere; the sample as a whole holds those more often.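 Values shown are percent growth following 48 h exposure of cells in 96-well plates to a single concentration of compound; below 10 was considered active.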 Values without a mark were called inactive. Active and inactive are the calls of the source.
# What was measured:
# Test in all cases: NCI-60 one-dose screen, 48 h (100 = growth as untreated, 0 = no growth, -100 = all killed)
# Conditions in all cases: 10 µM unless noted
# [1] = system: HCT-15 colon
# [2] = system: HT29 colon
# [3] = system: SNB-75 CNS
# [4] = system: SNB-19 CNS
# [5] = system: U251 CNS
# [6] = system: PC-3 prostate
# [7] = system: SK-MEL-5 melanoma
# [8] = system: UACC-62 melanoma
# [9] = system: LOX IMVI melanoma
# [10] = system: SK-MEL-28 melanoma
SMILES,growth [1] [%],growth [2],growth [3],growth [4] [%],growth [5] [%],growth [6],growth [7],growth [8] [%],growth [9],growth [10] [%]
CCCCCCCCCCCCCCCCCCOc1ccccc1N,85.6,92.5%,82.8%,87.1,50.3,21.3%,98.2%,88.5,38.6%,96.9
COc1ccc(-c2ncc(-c3ccccc3)[nH]2)cc1OC,104,113%,108%,104,113,112%,106%,95.3,116%,105
CC(O)/C=C/C=C/C(O)CC/C=C/C(=O)NCC(C)(C)O (stereo not given),104,102%,96.3%,99.6,98.3,91.7%,99.1%,90.1,95.3%,111
COc1ccc(/C=C/C(=O)c2ccc(Nc3ncnc4ccccc34)cc2)cc1OC,75.9,13.9%,92.2%,79.1,54.1,65.4%,91.9%,87.1,44.2%,98.1
c1ccc(-c2nn(-c3ccccc3)[n+](-c3ccccc3-c3ccccc3)n2)cc1,101,5.29% (active),29.7%,27.9,15,2.58% (active),-25.8% (active),26.4,12.5%,48.7
CC(=O)N1N=C(c2cccc(Nc3ccncc3)c2)CC1c1ccccc1 (stereo not given),82.8,33.2%,53.3%,91.8,72.9,75.9%,82%,86.7,90.9%,86.5
COc1ccc(C(=O)c2cc3c(N)c(C(=O)Nc4cccc5ccccc45)sc3nc2C)cc1,18.9,-68.5% (active),-11.3% (active),30.4,10.5,24.5%,-12.3% (active),31.8,23.7%,59.3
FC(F)(F)c1cccc(Nc2ccccc2)c1,99.4,105%,94.7%,98.2,97.7,102%,103%,96.5,98.7%,102
COc1ccc(NC(=O)c2sc3nc(C)c(C(=O)c4ccc(OC)cc4)cc3c2N)cc1,35.8,7.92% (active),21.2%,65.2,39.7,56.4%,35.1%,46.1,54.2%,64.9
CCOC(=O)c1c(C)nc2c(c1N)C(=O)C(=O)N2Cc1ccc(C(F)(F)F)cc1,24.1,65.1%,62.2%,59.3,41,43.7%,66.7%,42.8,54.1%,74.8
CC(=O)c1c(C)[nH]c(-c2nc3ccc(N4CCN(C)CC4)cc3[nH]2)c1-c1ccccc1,14.9,14.5%,-10.6% (active),33.2,44.7,32%,11.8%,14.3,6.13% (active),47.3
O=c1[nH]c(=O)[nH]c(=S)[nH]1,103,99.1%,96.5%,101,103,102%,102%,96.1,98.1%,102
COc1ccc(-c2nc(N/N=C/c3cccc(O)c3)nc(N3CCOCC3)c2C#N)cc1,46.9,72.6%,23.6%,85.9,58.9,56.5%,80.1%,90.1,79.6%,33.9
